Structures are written as SMILES. Where “and” joins values, the source holds several entries; their conditions need not be identical. Identical values can stand only once. Records with an inconclusive call do not appear. Unmarked numbers belong to inactive results. Calls of active or inactive are those of the source. Calls come from the whole dose curve; as a rule, active = well fitted inhibition curve with a large enough effect; inconclusive = small, poorly fitted or top-dose-only effect; inactive = flat fitted curve, though single readings scatter.

The source of these data is PubChem BioAssay (NCATS).

Assay [1] has as its system CRL-7250. Kind of assay: Cytotoxic Profiling of Annotated Libraries Using Quantitative High-Throughput Screening (AID 1296008). For max response: % is set by controls: 0 for no effect and ±100 for the full control effect. Note: potency is the fitted concentration of half-maximal effect. The settings on record: Five cell lines viability, CellTiter-Glo ATP luminescence, 48-72 h; max response: active compounds read low. A digest of the protocol: (§1)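 Cytotoxicity was measured as CellTiter-Glo ATP luminescence, read after 10 min at room temperature. Compound treatment of the cells lasted 48 or 72 hr at 37 degrees Celsius in a qHTS format.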
(In general: Cellular ATP, detected with luciferase, serves as a proxy for viable cell number.)

Assay [2] concerns HEK293. The assay is described as above. Particulars: Five cell lines viability, CellTiter-Glo ATP luminescence, 48-72 h; max response: active compounds read low. A digest of the protocol: as §1
Assay [3] has as its system HaCat. Described as above. The settings on record: Five cell lines viability, CellTiter-Glo ATP luminescence, 48-72 h; max response: active compounds read low. Summed up:
as §1

The test system of assay [4] is KB-3-1. Described as above. The settings on record: Five cell lines viability, CellTiter-Glo ATP luminescence, 48-72 h; max response: active compounds read low. A digest of the protocol: as §1
The test system of assay [5] is NIH3T3. The assay is described as above. Particulars: Five cell lines viability, CellTiter-Glo ATP luminescence, 48-72 h; max response: active compounds read low. Summed up: as §1
Assay [6] deals with MCC-13. Kind of assay: qHTS assay to identify novel small-molecules to repurpose for Merkel cell carcinoma treatment (AID 1296009). The settings on record: MCC and control cell lines, CellTiter-Glo viability, 72 h; series mostly up to 46 µM. A digest of the protocol:
(§2)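 Cell viability measured by CellTiter-Glo following 72 hr compound treatment at 37 degree celsius, with NPC and MIPE libraries tested in 8- and 11-point concentration series.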
On the technique in general: In qHTS, concentration-response curves come from the screen itself.

In assay [7] the test system is HACAT. The description is as above. Particulars: MCC and control cell lines, CellTiter-Glo viability, 72 h. Summed up:
as §2

Assay [8] has as its system HEK293T. Described as above. Particulars: MCC and control cell lines, CellTiter-Glo viability, 72 h; at 44.8 µM (top of the series). A digest of the protocol: as §2
Assay [9] concerns TAB165. Kind of assay: qHTS profiling for inhibitors of Plasmodium falciparum proliferation (AID 504749).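 Note: 0% = DMSO vehicle and full inhibition = artemisinin control.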 The settings on record: P. falciparum in erythrocytes, SYBR Green DNA, 72 h; series mostly up to 28.7 µM. A digest of the protocol: (§3)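 In a 72 h erythrocytic culture (37 C, humidified, 5% CO2) at 2.5% hematocrit and 0.3% starting parasitemia, compounds were tested; SYBR Green I in detergent lysis buffer stained parasite DNA overnight.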

In assay [10] the test system is W2. The assay is described as above. The settings on record: P. falciparum in erythrocytes, SYBR Green DNA, 72 h; series mostly up to 28.7 µM. A digest of the protocol:
as §3

[11] abbreviates: at 44.8 µM (top of the series) unless noted.
Note: nearly all actives have a fitted effect of over 60% in size.

As to `CCOc1cc(C(=O)Nc2ccc(Cl)c(-c3nc4ccccc4[nH]3)c2)cc(OCC)c1OCC`, the molecule was called inactive in assay [1] and in assay [5]. Also, in assay [2], the Potency was 16.6 µM (active). In addition, the max response was 1.32% and 3.52% in [3]; -16% and -9.64% in [4]; -3.49% in assay [5]. Also, the Potency entry in [6] was “inactive”.
In the case of `Cc1c(CN2CCN(C(=O)C(C)C)CC2)sc2c(N3CCOCC3)nc(-c3cnc(N)nc3)nc12`, the Potency is 0.118 µM (active) in assay [1]; 0.187 µM (active) in [2]; 1.05 µM (active) in assay [3]; 0.148 µM (active) in [4]; 0.469 µM (active) in [5].
For `Cc1cc(SCc2sc(-c3ccc(C(F)(F)F)cc3)nc2C)ccc1OCC(=O)O`, the max response was -3.25% in assay [1]; 3.06% and 3.28% in assay [2]; -0.39% and 1.93% in assay [3]; 0.144% in assay [4]. The call in [4] and in [5] was inactive. Further, in assay [6], the Potency entry was “inactive”.
As for `COc1ccc(-c2c(-c3ccc(O)cc3O)n[nH]c2C)cc1`, the Potency in assay [1] is 30.3 µM (active); in assay [2], 27 µM (active). Moreover, the outcome in assay [3] is “inactive; activator”; in [7] (setting [11]), “inactive; activator [at 92 µM]”. Moreover, the figures for the max response in assay [4] and in assay [5] were -14.6% and -24.1%, respectively. Moreover, the Potency result in assay [6] was “inactive”.
Turning to `O=C(Nc1nc2ccccc2n1CCN1CCOCC1)c1cccc([N+](=O)[O-])c1`, the outcome in assay [1], in [2], in assay [3], in [5], in assay [7] (setting [11]) and in assay [8] was inactive. Further, the max response in assay [4] is 4.26%. In addition, the Potency result in assay [6] was “inactive”.
On to `O=C(O)CCc1ccc(NCc2cccc(Oc3ccccc3)c2)cc1`, for which the max response in assay [1] is 4.81%; in [3], -7.54%; in assay [4], -3.52% and 6.14%. In addition, the outcome in [2], in [3], in [5], in [7] (setting [11]) and in assay [8] was inactive.
As for `NCCCC(N)(C(=O)O)C(F)F` (configuration not stated), the Potency result in assay [9], in assay [10] and in assay [6] was “inactive” in each case. The max response in assay [1] was -1.33% and -4.78%; in [2], -1.85% and -25.2%; in assay [3], -8.41%; in assay [4], -4.94% and 7.79%; in [5], -17.4%. Moreover, the result in assay [3] and in assay [7] (setting [11]) was inactive.
As for `Cc1cc(C=c2sc3nc4ccccc4n3c2=O)c(C)n1-c1ccccc1`, the max response was -1.5% in assay [1], -0.0904% in assay [2], 1.4% in assay [4] and -1.17% in assay [5]. Besides, the result in assay [3] and in assay [7] (setting [11]) was inactive. For the same molecule, the Potency entry in assay [6] is “inactive”.
In the case of `CCCC(CCC)C(=O)O`, the max response is -7.38% and -1.13% in assay [1]; -7.93% and 2.58% in [2]; 2.57% in assay [3]; 5.52% and 6.84% in [4]; 0.659% in assay [5]. The molecule was called inactive in assay [3] and in [7] (setting [11]). Besides, the Potency entry in assay [6] is “inactive”.
For `CC(C)(Sc1ccc(CCN(CCCCC2CCCCC2)C(=O)NC2CCCCC2)cc1)C(=O)O`, the max response is -21.5% and -0.943% in assay [1]; 4.49% in assay [2]; -19.6% and 1.18% in assay [3]; 5.99% in assay [4]; -1.54% and 3.22% in [5]. The molecule was classed as inactive in assay [4]. The Potency result in assay [6] was “inactive”.
For `NC(=O)c1ccc(I)c([N+](=O)[O-])c1`, the figures for the max response in assay [1], in [4] and in assay [5] were 1.49%, 7.82% and -1.58%, respectively. Besides, the molecule was classed as inactive in assay [2], in assay [3], in assay [7] (setting [11]) and in assay [8]. For the same molecule, the Potency entry in [6] is “inactive”.
For the molecule `Nc1ccc(S(=O)(=O)Nc2ccnn2-c2ccccc2)cc1`, the Potency result in assay [9], in assay [10] and in assay [6] was “inactive” throughout. For the same molecule, the molecule was classed as inactive in assay [1], in assay [3], in [7] (at 17.4 µM (top of the series)) and in [7] (at 44.8 µM (top of the series)). For the same molecule, the max response is -2.4% and -5.26% in [2]; -3.13% and 3.95% in assay [4]; 4.45% and 3.04% in assay [5].
In the case of `CN(C)C(=O)c1ccc(S(=O)(=O)c2ccc(NC(=O)[C@@](C)(O)C(F)(F)F)c(Cl)c2)cc1`, the Potency in assay [1] was 5.26 µM (active) and 5.8 µM (active); in assay [2], 3.72 µM (active). Further, the max response in assay [3] was -8.31%; in [4], -27.1% and -22.5%. Further, the call in assay [3], in assay [5] and in assay [7] (setting [11]) was inactive. In addition, the Potency entry in assay [6] is “inactive”.
As to `CCn1c(-c2nonc2N)nc2cnc(Oc3cccc(NC(=O)c4ccc(OCCN5CCOCC5)cc4)c3)cc21`, the Potency in assay [1] is 20.9 µM (active); in assay [2], 11.8 µM (active); in [4], 5.9 µM (active); in assay [5], 14.8 µM (active). Moreover, the max response in assay [3] is -18.5%.
For `O=c1[nH]cnc2[nH]ncc12`, the Potency entry in [9], in assay [10] and in [6] was “inactive” in each case. The max response in assay [1] is 2.71% and -1.4%; in assay [2] it was -10.4%; in [3], 0.897%; in [4], 2.11% and 5.17%; in [5], 4.86% and -3.07%. In addition, the molecule was classed as inactive in assay [3] and in assay [7] (setting [11]).
With `Clc1cccc(Cl)c1NC1=NCCN1`, the Potency result in assay [9], in assay [10] and in assay [6] was “inactive” throughout. In addition, the max response in assay [1] was 0.663% and -4.74%; in assay [2] it was -3.7% and -4.57%. The molecule was classed as inactive in assay [3], in [4], in [5] and in assay [7] (setting [11]).
Consider `CNCc1ccc(-c2[nH]c3cc(F)cc4c3c2CCNC4=O)cc1`, for which the result in assay [1], in assay [3] and in assay [7] (setting [11]) was inactive. Besides, the Potency in assay [2] was 11.6 µM (active). Further, the max response in assay [3] was 4.8%; in [4], 9.78%; in assay [5] it was -1.23% and -23.6%. The Potency entry in [6] is “inactive”.
